Experimental data taken from PubChem BioAssay AID492965 (The Scripps Research Institute Molecular Screening Center, 2010).
In all, about 1,100 compounds went through this assay and about 100 (9.1%) were called active. Only a sample is shown. A number with no mark means an inactive call.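 How the source made its calls: active means inhibition above a per-plate limit, the mean inhibition of that plate's test compounds plus 3 SD (cut at about 25% in these data); inactive means the rest.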

Experiment: nonselective Gq signaling antagonists, untransfected CHO – cell-based, fluorescence, CHO-K1, triplicate, counter-screen for OX1R antagonist project (AID 492965);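 further: 0% = ATP challenge with DMSO and 100% = DMSO without ATP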
Conditions: parental CHO-K1, ATP-induced calcium, Fluo-8 fluorescence; at 5.6 µM; stronger effect = higher value

Row | SMILES | inhibition
1 | Nc1nc(COC(=O)CCC(=O)c2ccc(Cl)cc2)nc(Nc2ccccc2)n1 | -7.47%
2 | CCCN(CC(=O)Nc1ccccc1OC)C(=O)CCC(=O)c1ccc(F)cc1 | -5.67%
3 | CCc1ccccc1OCC(=O)Nc1ccc(C)c(S(=O)(=O)N2CCCCCC2)c1 | 2.45%
4 | COc1ccccc1CNC(=O)C1CCCN(S(=O)(=O)c2cccc3cccnc23)C1 (stereo not given) | -8.22%
5 | O=C1C=C(c2ccc(Cl)cc2)C(=O)N1Nc1ccccc1 | 22.4%
6 | CCCCCCCC(=O)NC(Nc1ccccc1OC)C(Cl)(Cl)Cl (stereo not given) | -10.6%
7 | Cc1ccc(S(=O)(=O)N2CCN(c3ncnc4ccccc34)CC2)cc1 | 50.8% (active)
8 | COc1ccc2sc(-c3ccc(N(C)C)cc3)c(C#CCO)c2c1 | -6.95%
9 | O=C(OC1CCOC1=O)c1ccc(-c2nc3ccccc3s2)s1 (stereo not given) | 10.7%
10 | CCOc1ccc(CCNC(=O)C(CC)n2nc(C)n3c(cc4sccc43)c2=O)cc1OCC (stereo not given) | -2.6%
11 | COc1ccc(N2CC(C(=O)NCCN3C(=O)S/C(=C\c4cccnc4)C3=O)CC2=O)c(OC)c1 (stereo not given) | -8.16%
12 | O=C1c2ccccc2S(=O)(=O)N1CC(O)Cn1c2ccccc2c2ccccc21 (stereo not given) | 4.28%
13 | CCCCC(=O)NNC(=S)NC(=O)C(c1ccccc1)c1ccccc1 | 34.8% (active)
14 | COc1cccc(/C=N/NC(=O)c2[nH]nc3c2CCc2ccccc2-3)c1O | -10.5%
15 | Cc1ccc(NC(=O)COc2ccc(-n3ccnc3)cc2)cc1Cl | 15.7%
16 | N#C/C(=C/c1ccc(N2CCCCC2)o1)C(=O)NCCc1c[nH]c2ccccc12 | 31.6% (active)
17 | S=c1[nH]nc(-c2cc(-c3ccccc3)n[nH]2)n1/N=C/c1c2ccccc2cc2ccccc12 | -7.45%
18 | CN(c1ccccc1)S(=O)(=O)c1cccc(NC(=O)Cc2ccc(Cl)cc2)c1 | 6.81%
19 | CCC(=O)N(C)C(c1ccccc1Cl)c1nnnn1-c1c(C)cccc1C (stereo not given) | -6.17%
20 | Cc1ccc2c(C)c(C(=O)N(C)CCC3CCCCO3)oc2c1C (stereo not given) | -10%
21 | O=C(Nc1cccc(NC(=O)N2CCN(c3ccccc3)CC2)c1)N1CCN(c2ccccc2)CC1 | 6.96%
22 | Cc1cc(C)cc(NC(=O)C2CCCN2S(=O)(=O)c2cccc3cccnc23)c1 (stereo not given) | -10.6%

Row | SMILES | inhibition
23 | N#Cc1nc(-c2cccc3ccccc23)oc1N | -11.2%
24 | COc1ccc2[nH]cc(/C=C(/C#N)S(=O)(=O)c3ccccc3)c2c1 | -11.6%
25 | Cc1cc(C(=O)NC2CCCc3c2cnn3-c2cccc(C)c2C)c(C)o1 (stereo not given) | 34% (active)
26 | COc1cc(CN2CC(C)CC(C)C2)cc([N+](=O)[O-])c1O (stereo not given) | 22.2%
27 | O=C(N/N=C/c1c(Cl)[nH]c2ccccc12)c1sc2ccccc2c1Cl | 10.8%
28 | CCOC(=O)c1c(-c2ccc(C)cc2C)csc1NC(=O)CSc1nnnn1C | -6.6%
29 | CC(C)(C)NC(=O)CN(C(=O)c1csnn1)c1ccccc1-c1ccccc1 | -0.67%
30 | O=C(Nc1cccc2cccnc12)c1cccc(N2C(=O)CCC2=O)c1 | -5.5%
31 | O=C(CCCN1CCc2[nH]c3ccc(F)cc3c2C1)c1ccc(F)cc1 | 26.8% (active)
32 | CC(Oc1ccc2ccccc2c1)C(=O)NNC(=S)NC(=O)c1ccco1 (stereo not given) | -8.71%
33 | COCc1c(C(=O)OCC(=O)Nc2ccc(OC(F)F)cc2)oc2ccccc12 | -3.09%
34 | CCOC(=O)N1CCN(C(=O)c2ccc(S(=O)(=O)Nc3cccc(C(F)(F)F)c3)cc2)CC1 | 9.17%
35 | Cc1cccc(NS(=O)(=O)c2cccc(C(=O)NNC(=O)c3ccccc3O)c2)c1 | 15.6%
36 | Cc1ccccc1S(=O)(=O)N1[C@@H](c2cccc(Cl)c2)C(C(=O)O)=CC[C@H]1c1ccc(Cl)cc1 | 13.3%
37 | CCOC(=O)c1cccc(NC(=O)CN(c2ccc(C)cc2)S(=O)(=O)c2c(C)noc2C)c1 | -18.6%
38 | S=C(NCc1ccc(Cl)cc1)NC12CC3CC(CC(C3)C1)C2 | 14%
39 | O=C(Cn1[nH]c(=O)c2ccccc2c1=O)Nc1cccc(-c2nnc3n2CCCCC3)c1 | -5.39%
40 | COc1cccc(C(=O)NC(=O)Nc2nc(C)cc(C(F)(F)F)n2)c1 | -10.8%
41 | CCn1c(SCC(=O)c2ccc3ccccc3c2)nnc1-c1cccs1 | -8.88%
42 | CC1CCCN(CC(O)COCc2ccccc2)C1 (stereo not given) | -5.68%
43 | COc1cc2ccccc2cc1C(=O)Nc1ccc(N2CCOCC2)cc1 | -8.59%
44 | CCOc1cc(/C=C(\C#N)c2nc(-c3cccs3)c(NC(C)=O)s2)ccc1O | 14.1%

Row | SMILES | inhibition
45 | CC(=O)Nc1cccc(OCC(=O)/C=C2\N(C)c3ccccc3C2(C)C)c1 | 6.99%
46 | CC1(C)C2CC=C(/C=N/NC(=O)C3CC3)C1C2 (stereo not given) | -15%
47 | C=CCn1c(SCC(=O)Nc2nc3ccccc3s2)nnc1-c1ccccc1O | -4.55%
48 | Cc1cccc(NC(=O)Nc2cccc(Oc3c(F)c(F)c(F)c(F)c3F)c2)c1 | 38.9% (active)
49 | CCCc1nc2c(c(=O)c3ccccc3n2C)c(=O)n1C1CCCCCC1 | -3.88%
50 | O=C(NC(Cc1c[nH]c2ccccc12)C(=O)N/N=C/c1ccc(Br)cc1)c1cccs1 (stereo not given) | 3.66%
51 | c1coc(CNc2ncnc3ccccc23)c1 | 26.1% (active)
52 | O=C(N/N=C/c1sc(N2CCCCC2)nc1-c1cccs1)c1cccnc1 | -6.04%
53 | Cc1cc(-c2ccc(C)c(S(=O)(=O)NC(C)Cc3ccco3)c2)on1 (stereo not given) | -8.08%
54 | COC(=O)c1sccc1NC(=O)CSc1ccccc1NS(=O)(=O)c1cc(Cl)ccc1Cl | 8.36%
55 | N#C/C(=C1\CCCN1)c1nc(-c2ccccc2)cs1 | 3.08%
56 | COc1cccc(/C=N/Nc2cc(C)nc(-c3ccccc3O)n2)c1O | -5.66%
57 | CCOc1ccc(/C=C/C(=O)OCC(=O)c2ccccc2OC)cc1OC | -17.5%
58 | C/C(N)=C(/C#N)C(=O)COC(=O)c1cc(-c2ccc(C)cc2)nc2ccccc12 | -4.89%
59 | N/C(=N\OC(=O)Nc1ccc(Cl)c(Cl)c1)c1ncc(C(F)(F)F)cc1Cl | 14.7%
60 | NC(=O)C1=C[C@@H](c2ccc3c(c2)OCO3)C[C@@H](OCCCCO)O1 | -5.99%
61 | N#CC(=C1SC=CS1)c1nc(-c2ccccc2)cs1 | -3.94%
62 | Cc1cc(N2CCCC2=O)cc(C)c1S(N)(=O)=O | -0.33%
63 | Cn1c(N)c(C(=O)COC(=O)c2ccc3ccccc3c2)c(=O)n(C)c1=O | 1.91%
64 | COc1ccc(/C=C/C(=O)c2ccc(NS(=O)(=O)c3ccc(C)cc3)cc2)cc1O | 2.08%
65 | CCOC(=O)N1CCN(c2cc(C)c([N+](=O)[O-])cc2F)CC1 | 13.3%
